Laboratory results as given in PubChem BioAssay AID1053173 (Broad Institute, 2014).
Hit rate of the full screen: of about 1,500 compounds, about 390 (26%) were called active. Only a sample is shown. Entries with a potency or affinity are not part of this list. Unmarked numbers belong to inactive results. The rule behind the calls is not given here.

Target: Histone-lysine N-methyltransferase NSD2 (Homo sapiens) (UniProt O96028)
Test: NSD2 methyltransferase inhibitors, dose response, biochemical, AlphaScreen, cherry-picked samples (AID 1053173);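 note: 0% = neutral control wells and -100% = positive control wells on each plate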
Conditions: NSD2 H4 peptide methylation, 120 min; series mostly up to 10 µM; activity change, negative = inhibition: at the top concentration

Histone-lysine N-methyltransferase NSD2 (Homo sapiens), sequence (O96028 whole entry, looked up): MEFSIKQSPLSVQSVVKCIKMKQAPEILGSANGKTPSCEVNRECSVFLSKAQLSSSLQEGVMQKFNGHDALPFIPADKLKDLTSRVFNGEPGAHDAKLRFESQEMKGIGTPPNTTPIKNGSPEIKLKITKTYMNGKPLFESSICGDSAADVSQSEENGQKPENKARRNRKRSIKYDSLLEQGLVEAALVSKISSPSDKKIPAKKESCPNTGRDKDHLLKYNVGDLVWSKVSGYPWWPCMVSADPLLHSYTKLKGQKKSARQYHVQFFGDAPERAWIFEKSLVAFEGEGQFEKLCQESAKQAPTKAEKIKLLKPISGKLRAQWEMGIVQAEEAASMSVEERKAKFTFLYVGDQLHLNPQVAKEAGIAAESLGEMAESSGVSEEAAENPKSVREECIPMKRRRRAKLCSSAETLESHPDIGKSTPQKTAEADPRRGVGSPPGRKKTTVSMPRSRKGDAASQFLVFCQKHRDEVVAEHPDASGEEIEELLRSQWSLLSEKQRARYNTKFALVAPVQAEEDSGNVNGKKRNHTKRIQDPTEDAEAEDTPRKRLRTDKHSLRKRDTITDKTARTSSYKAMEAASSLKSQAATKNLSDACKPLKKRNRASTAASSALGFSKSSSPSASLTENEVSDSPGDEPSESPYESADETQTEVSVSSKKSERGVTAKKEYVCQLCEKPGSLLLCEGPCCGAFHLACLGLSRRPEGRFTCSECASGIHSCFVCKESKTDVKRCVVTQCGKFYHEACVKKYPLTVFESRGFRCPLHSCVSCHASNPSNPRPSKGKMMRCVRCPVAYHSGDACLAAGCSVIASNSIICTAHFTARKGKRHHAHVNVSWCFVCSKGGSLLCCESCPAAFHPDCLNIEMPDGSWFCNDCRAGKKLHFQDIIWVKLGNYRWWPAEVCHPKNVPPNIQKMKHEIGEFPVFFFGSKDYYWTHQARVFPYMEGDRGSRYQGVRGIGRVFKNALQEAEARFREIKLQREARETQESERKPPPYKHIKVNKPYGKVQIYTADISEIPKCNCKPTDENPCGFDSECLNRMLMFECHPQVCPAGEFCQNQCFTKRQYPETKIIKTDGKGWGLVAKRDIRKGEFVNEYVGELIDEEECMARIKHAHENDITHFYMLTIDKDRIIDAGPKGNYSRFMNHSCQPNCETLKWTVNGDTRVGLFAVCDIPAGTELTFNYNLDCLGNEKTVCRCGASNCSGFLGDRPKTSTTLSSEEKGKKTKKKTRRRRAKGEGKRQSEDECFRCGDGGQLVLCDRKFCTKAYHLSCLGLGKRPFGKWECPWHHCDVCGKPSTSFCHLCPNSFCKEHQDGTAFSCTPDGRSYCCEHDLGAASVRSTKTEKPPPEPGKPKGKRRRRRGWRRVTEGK

In order of falling “activity change, negative = inhibition” value:
1. CC1(C)Cc2cccc(OCC(=O)O)c2O1  6.66%
2. O=C1NC2=C(CCc3ccccc32)C(c2ccccc2)N1 (configuration not stated)  6.24%
3. Cc1ccccc1Nc1nc(N)nc(CSc2nnc3sc4ccccc4n23)n1  5.36%
4. Cc1ccc(OCc2cnc(Cl)s2)c(C)c1  5.09%
5. O=[N+]([O-])c1ccc(N/N=C/c2cccs2)nc1  5.01%
6. CCOc1ccc2nc(SCC(=O)NCc3ccco3)sc2c1  4.48%
7. CCOc1ccc(NC(=O)CN(c2cccc(C(F)(F)F)c2)S(C)(=O)=O)cc1  3.66%
8. C/C(NCCc1ccccc1)=C1/CCOC1=O  3.57%
9. O=C(OC(C(=O)NC1CCCCC1)c1ccccn1)c1cccs1 (configuration not stated)  2.7%
10. Cc1cc(F)c(F)c(C(=O)N2C(C)CCCC2C)c1Cl (configuration not stated)  2.63%
11. O=C1NC(NS(=O)(=O)c2ccccc2)(C(F)(F)F)C(=O)N1c1cccc(Cl)c1 (configuration not stated)  2.53%
12. COc1ccc2nc(NC(=O)CS(=O)(=O)c3ccc(C)cc3)sc2c1  2.31%
13. CCOc1ccc(NC(=O)CSc2nc3ccccc3c(=O)n2CCCC(=O)N2CCCC2)cc1  2.25%
14. Cc1cccc(NC(=O)CCN2CCCCC2)c1  2.22%
15. COc1cccc(CN(C)C(=O)c2cc(COc3c(F)cccc3F)on2)c1  1.74%
16. Cc1ccnc(-n2c(CCN3C(=O)c4ccccc4C3=O)nc3ccccc3c2=O)c1  1.68%
17. O=Cc1ccc(OC(=O)C2CC(=O)N(c3ccc(F)cc3)C2)cc1 (configuration not stated)  1.57%
18. CC(=O)C1=C(O)C(=O)N(Cc2cccnc2)C1c1ccccc1 (configuration not stated)  1.51%
19. COc1ccc(CNC(=O)CN(c2ccc(C)cc2)S(=O)(=O)c2c(C)noc2C)cc1  1.5%
20. Cc1cccc(C)c1NC(=O)c1c[nH]c2ccccc12  1.49%
21. O=C(COc1ccc(S(=O)(=O)N2CCCC2)cc1)Nc1ccc(F)cc1  1.47%
22. Cc1cccn2c(=O)c3cc(C(=O)NCCCn4ccnc4)n(C)c3nc12  1.31%
23. Cc1cc(C)cc(-n2c(C)nc3cc(C(=O)O)ccc32)c1  1.21%
24. COc1cc(OC)nc(NC2OC(=O)c3ccccc32)n1 (configuration not stated)  1.18%
25. CC(C)(C)CN1CCNC(=O)C1CC(=O)N1CCC(C(=O)N2CCOCC2)CC1 (configuration not stated)  1.16%
26. Cc1c(C(=O)NC(C)C)oc2c1-c1[nH]ncc1CC2  0.875%
27. COc1ccc(/C=C2/C(=O)N(c3c(F)c(F)c(F)c(F)c3F)N=C2C)cc1  0.848%
28. COc1ccc(CCCc2n[nH]c(=S)n2C)cc1C  0.479%
29. COc1ccc(Nc2oc(COc3ccccc3OC)nc2C#N)cc1  0.344%
30. Cc1cc(Cl)cc(Br)c1OCCCN1C(=O)NC(C)(C)C1=O  0.235%
31. CC1(C)C2CCC1(C)C(OC(=O)CSc1nc(N)cc(=O)[nH]1)C2 (configuration not stated)  0.121%
32. CCN(CC)CCNC(=O)CN1C(=O)COc2ccc(S(=O)(=O)N3CCOCC3)cc21  -0.09%
33. Cc1cc(C)nc(NS(=O)(=O)c2ccc(NC(=O)c3ccccc3Br)cc2)n1  -0.118%
34. CCNC(=O)Cc1ccc(NS(=O)(=O)c2ccc(F)cc2)cc1  -0.17%
35. COC(=O)c1c(NC(=O)C(C)C)sc(C(=O)N2CCOCC2)c1C  -0.343%
36. Cc1nn(CC(=O)Nc2nnc(C(C)C)s2)c(=O)c2ccccc12  -0.421%
37. O=C(CSc1ccc(Cl)cc1)Nc1cc(-c2nc3ncccc3o2)ccc1Cl  -0.517%
38. CC(C)Sc1nnc([C@H](Cc2c[nH]c3ccccc23)NC(=O)OC(C)(C)C)o1  -0.557%
39. Fc1ccc(CNc2nc(-c3cccnc3)nc3ccccc23)cc1  -0.605%
40. Cc1c(C(=O)c2no[n+]([O-])c2C(=O)c2cnn(C)c2C)cnn1C  -0.643%
41. Cc1cc(=O)n(-c2ccc3ccccc3n2)[nH]1  -0.761%
42. O=[N+]([O-])c1cccc(NC(=S)N2CCOCC2)c1  -0.806%
43. O=C(CN1CCC(C(=O)c2ccc3c(c2)OCCO3)CC1)NCc1ccccc1  -0.843%
44. COc1cc(/C=C/c2cccc[n+]2C)ccc1OCC(=O)Nc1ccccc1C  -0.922%
45. CC1CCCCN1C(=O)CCNC(=O)Cn1cnc2ccccc2c1=O (configuration not stated)  -0.925%
46. COc1cc2sc(C)nc2c2ccccc12  -0.927%
47. CCOC(=O)c1cc(S(=O)(=O)Nc2ccc(OC)cc2OC)cn1C  -1.2%
48. CCN(CC)C(=O)C1CCCN(Cc2ccc(OC)c(C)c2C)C1 (configuration not stated)  -1.29%
49. CCOc1ccc(NC(=O)CSc2nnc(C34CC5CC(CC(C5)C3)C4)n2C)cc1  -1.31%
50. Cn1ncc(Cl)c1C(=O)Nc1cc(C(F)(F)F)ccc1F  -1.47%
51. CC1Cc2ccccc2N1C(=O)COc1cccc(-n2cnnn2)c1 (configuration not stated)  -1.63%
52. CC(=O)c1ccc(NC(=S)Nc2cccc3cnccc23)cc1  -1.63%
53. O=C(/C=C/c1ccc(Cl)cc1Cl)NCc1ccco1  -1.67%
54. CC(=O)N=Cc1c(C)c(C#N)c(=O)n(C)c1O  -1.78%
55. CCOc1ccc(N)cc1OC  -2.03%
56. Cc1cc2nn(-c3cccc4ccccc34)nc2cc1NC(=O)c1cccs1  -2.36%
57. Cc1ccc(Cn2c(SCC(=O)N3CC(=O)Nc4ccccc43)nc3ccccc3c2=O)cc1  -2.5%
58. COc1ccc(N2C(=O)C3C(C2=O)C(C(=O)c2ccc(Cl)cc2)N2CCCC32)cc1 (configuration not stated)  -2.69%
59. CNC(=O)c1ccc(-c2cc(C(F)(F)F)nn2C)s1  -2.74%
60. Cc1ccccc1NC(=S)Nc1cccc2cnccc12  -2.75%
61. c1coc(CNCCCN2CCOCC2)c1  -2.81%
62. CC(=NO)c1cc(Br)c2cccc3c2c1CC3  -2.86%
63. CC(C)(C)c1cc(C(=O)N/N=C/c2ccncc2)n[nH]1  -2.87%
64. CCCCCCCCn1cnc2c(N)c(C)c(C)cc21  -2.93%
65. CC(C)(C)c1[nH]nc2c1C(c1ccoc1)C(C#N)=C(N)O2 (configuration not stated)  -2.96%
66. Cc1[nH][nH]c(=O)c1C(c1c(C)[nH][nH]c1=O)c1cn(C)c2ccccc12  -2.97%
67. NS(=O)(=O)c1ccc(CNC(=O)CCCSc2ccccc2)cc1  -3.02%
68. O=C(CSc1nnc(-c2ccccc2O)o1)NC1CCCCC1  -3.18%
69. COc1ccc(-c2nn(-c3ccccc3)cc2C(=O)Nc2ccc(C(=O)O)cc2)cc1  -3.2%
70. COc1ccc(NC2=CC(c3cccc(OC)c3)N(c3ccc(OC)cc3)C2=O)cc1 (configuration not stated)  -3.22%
71. O=C(Nc1nnc(SCc2ccc(F)cc2)s1)c1ccccn1  -3.31%
72. Cc1ccc(NC(=O)C[n+]2ccn(C3=C([O-])c4ccccc4C3=O)c2)cc1  -3.33%
73. Cc1ccc(Cl)cc1N1CCN(C(=O)c2ccc3nc[nH]c3c2)CC1  -3.39%
74. C=CCC1CCCCC1=C(C#N)c1ccccc1 (configuration not stated)  -3.42%
75. CCOc1ccccc1/C=N/NC(=O)c1nnn(-c2nonc2N)c1CN1CCC(C)CC1  -3.55%
76. O=C1/C(=C/c2ccccc2)CN(C(=O)CCN2CCOCC2)C/C1=C\c1ccccc1  -3.75%
77. Cc1[nH]n(-c2ccccc2)c(=O)c1C(c1ccc(C(=O)O)cc1)c1c(C)[nH]n(-c2ccccc2)c1=O  -3.87%
78. CCOc1cc(C(=O)NCC(=O)N2CCC3(CC2)NCCc2[nH]cnc23)cc(OCC)c1OCC  -3.91%
79. O=C1Cc2ccccc2C(=O)N1c1ccccc1  -4.05%
80. O=C(CNC(=O)c1ccccc1)Oc1ccc([N+](=O)[O-])cc1  -4.16%
81. O=C(O)C1CC(c2ccccc2F)=NO1 (configuration not stated)  -4.43%
82. CC(Nc1cccc2ccccc12)C(=O)N/N=C/c1ccccn1 (configuration not stated)  -4.45%
83. COc1ccc(NC(=S)Nc2cccc3cnccc23)cc1  -4.99%
84. Cc1cccc(Nc2nnc(-c3ccc(N4CCOCC4)c([N+](=O)[O-])c3)c3ccccc23)c1  -5.02%
85. CN1/C(=N\O)c2cccc3cccc1c23  -5.13%
86. NC1=NC(=Nc2ccc(Br)cc2)c2ccccc21  -5.36%
87. O=C(O)c1ccc2c(c1)C(=O)N(c1cccc(C(=O)/C=C/c3ccccc3)c1)C2=O  -5.38%
88. Clc1ccc(C2=CSC3=Nc4cccc5cccc(c45)N23)cc1  -5.57%
89. CN(C)CCC(=O)N1C/C(=C/c2ccccc2)C(=O)/C(=C\c2ccccc2)C1  -5.71%
90. O=S(=O)(Nc1cc(Sc2cccc3cccnc23)c(O)c2ccccc12)c1ccccc1  -6.01%
91. COC(=O)N/N=C1/C/C(=N\NC(=O)OC)c2ccccc21  -6.25%
92. N#CCC(=O)c1sccc1-n1cccc1  -6.36%
93. O=C(O)CC(C(=O)O)N1C(=O)/C(=C/c2ccc(-c3nc4ccccc4s3)o2)SC1=S (configuration not stated)  -6.38%
94. COC1=CC(=O)C(OC)=C(OC)C1=O  -6.67%
95. c1ccc(CN2CCN(c3nc(-c4ccccc4)nc(-n4ccnc4)n3)CC2)cc1  -6.94%
96. COC(=O)c1ccc(/C=N/N2CCN(Cc3ccccc3)CC2)cc1  -6.96%
97. Oc1cccc(NC(=S)N=Nc2c(O)[nH]c3ccc(Br)cc23)c1  -7.09%
98. CCN(CC)CCNC(=O)c1cccc(NC(=O)C(=O)c2cc(Br)ccc2NC(C)=O)c1  -7.78%
99. Cc1[nH][nH]c(=O)c1C(c1ccc(-c2ccc(Cl)c(C(=O)O)c2)o1)c1c(C)[nH][nH]c1=O  -7.88%
100. Cc1cccc(/C=N/NC(=O)C(C)Nc2cccc3ccccc23)n1 (configuration not stated)  -8.21%
101. COc1ccc(N/C=C2\CCc3ccccc3C2=O)cc1  -8.24%
102. CNc1ccc(Br)cc(C(=O)/C=C/c2cccc(OC)c2OC)c1=O  -8.99%
103. O=C(O)COc1ccc(/C=C/C(=O)c2ccc3ccccc3c2)cc1  -9.29%
104. N#Cc1c(NC(=O)c2ccncc2)sc2c1CCC2  -9.64%
105. CC(=O)Nc1ccc(S(=O)(=O)/N=C2/NC(=O)/C(=C\c3ccco3)S2)cc1  -9.65%
106. CC(CS(=O)(=O)c1ccc2c(c1)NC(=O)CS2)C(=O)NCc1ccccc1Cl (configuration not stated)  -10.3%
107. CCN1CCN(c2ncnc3scc(-c4ccc(OC)cc4)c23)CC1  -10.3%
108. COCCCNC1=C(Cl)C(=O)c2ccccc2C1=O  -10.6%
109. Cc1ccc(Cl)cc1NC(=O)C[n+]1ccc(Cc2ccc([N+](=O)[O-])cc2)cc1  -11.1%
110. O=C(O)CN1C(=O)/C(=C\c2cccc(OCc3ccc(F)cc3)c2)SC1=S  -11.4%
111. Cc1ccc(/C=C2/SC(=O)NC2=S)o1  -13.5%
112. O=C(O)CN1C(=O)/C(=C/c2ccc(SCc3ccccc3)o2)SC1=S  -15.1%
